Results reported in PubChem BioAssay AID1159580 (chemical genetic matrix, 2015).
Hit rate of the full screen: of about 5,500 compounds, about 2,000 (36%) were called active. Another 18% or so got no clear call; they are omitted. No stated cut-off is given here; in the data, active means normalized growth mostly below about 0.91 (no sharp cut-off); inconclusive means no clear call, values can overlap the other calls; inactive means mostly above about 0.92. Some of the results follow.

Assay: chemical genetic growth profiling, strain panel (AID 1159580);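 further: tested at 20 µM; growth read once vehicle control cultures reached saturation at 30 °C; 1 = growth at the plate median or of vehicle wells; lower values mean less growth of the strain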
Settings: S. cerevisiae deletion strains, growth OD
[1] = locus YAL040C, strain CLN3, hits give low values
[2] = locus YCL061C, strain MRC1 (second series), hits give low values
[3] = locus YDR363W, strain ESC2, hits give low values
[4] = locus YER002W, strain NOP16, hits give low values
[5] = locus YMR307W, strain GAS1, hits give low values
[6] = locus YNL128W, strain TEP1, hits give low values
[7] = locus YNL175C, strain NOP13, hits give low values
[8] = locus YNL197C, strain WHI3, hits give low values
[9] = locus YNL224C, strain SQS1, hits give low values
[10] = locus YOR083W, strain WHI5 (second series), hits give low values
[11] = locus YAR019C, strain CDC15, hits give low values
[12] = locus YBL105C, strain PKC1, hits give low values
[13] = locus YBR135W, strain CKS1, hits give low values
[14] = locus YBR136W, strain MEC1, hits give low values
[15] = locus YBR160W, strain CDC28, hits give low values
[16] = locus YDL017W, strain CDC7, hits give low values
[17] = locus YDL028C, strain MPS1, hits give low values
[18] = locus YDL108W, strain KIN28, hits give low values
[19] = locus YDL132W, strain cdc53, hits give low values
[20] = locus YDL214C, strain PRR2, hits give low values
[21] = locus YDR052C, strain DBF4, hits give low values
[22] = locus YDR054C, strain cdc34, hits give low values
[23] = locus YDR226W, strain ADK1, hits give low values
[24] = locus YDR477W, strain SNF1, hits give low values
[25] = locus YER123W, strain YCK3, hits give low values
[26] = locus YER133W, strain GLC7, hits give low values
[27] = locus YFL009W, strain cdc4, hits give low values
[28] = locus YFL029C, strain CAK1, hits give low values
[29] = locus YFR003C, strain YPI1, hits give low values
[30] = locus YFR019W, strain FAB1, hits give low values
[31] = locus YFR028C, strain CDC14, hits give low values
[32] = locus YGR040W, strain KSS1, hits give low values
[33] = locus YGR052W, strain FMP48, hits give low values
[34] = locus YGR092W, strain DBF2, hits give low values
[35] = locus YHR030C, strain SLT2, hits give low values
[36] = locus YHR079C, strain IRE1, hits give low values
[37] = locus YHR082C, strain KSP1, hits give low values
[38] = locus YHR205W, strain SCH9, hits give low values
[39] = locus YIL147C, strain SLN1, hits give low values
[40] = locus YJL095W, strain BCK1, hits give low values
[41] = locus YJL128C, strain PBS2, hits give low values
[42] = locus YJL157C, strain FAR1, hits give low values
[43] = locus YJR016C, strain ILV3, hits give low values
[44] = locus YJR066W, strain TOR1 (second series), hits give low values
[45] = locus YJR066W, strain TOR1, hits give low values
[46] = locus YKL048C, strain ELM1, hits give low values
[47] = locus YKL067W, strain YNK1, hits give low values
[48] = locus YKL101W, strain HSL1, hits give low values
[49] = locus YKL193C, strain SDS22, hits give low values
[50] = locus YKL203C, strain TOR2, hits give low values
[51] = locus YLR113W, strain HOG1, hits give low values
[52] = locus YLR133W, strain CKI1, hits give low values
[53] = locus YLR403W, strain SFP1, hits give low values
[54] = locus YML070W, strain DAK1, hits give low values
[55] = locus YMR001C, strain CDC5, hits give low values
[56] = locus YMR205C, strain PFK2 (second series), hits give low values
[57] = locus YMR277W, strain FCP1, hits give low values
[58] = locus YNL006W, strain LST8, hits give low values
[59] = locus YNL020C, strain ARK1, hits give low values
[60] = locus YNL161W, strain CBK1, hits give low values
[61] = locus YNL183C, strain NPR1, hits give low values
[62] = locus YNL207W, strain RIO2, hits give low values
[63] = locus YNL222W, strain SSU72, hits give low values
[64] = locus YNL307C, strain MCK1 (second series), hits give low values
[65] = locus YOL078W, strain AVO1, hits give low values
[66] = locus YOL136C, strain PFK27, hits give low values
[67] = locus YOR061W, strain CKA2, hits give low values
[68] = locus YOR119C, strain RIO1, hits give low values
[69] = locus YOR231W, strain MKK1, hits give low values
[70] = locus YOR329C, strain SCD5, hits give low values
[71] = locus YPL031C, strain PHO85, hits give low values
[72] = locus YPL153C, strain RAD53, hits give low values
[73] = locus YPL204W, strain HRR25, hits give low values
[74] = locus YPL209C, strain IPL1, hits give low values
[75] = locus YPL256C, strain CLN2, hits give low values
[76] = locus YPR025C, strain CCL1, hits give low values
[77] = locus YPR106W, strain ISR1, hits give low values
[78] = locus YPR111W, strain DBF20, hits give low values
[79] = strain NNK1, hits give low values
[80] = strain TSCII, hits give low values

Measured: normalized growth

OC[C@H]1O[C@@H](n2cnc3cncnc32)[C@H](O)[C@@H]1O
inactive: [1] 1.01 | [2] 1.01 | [3] 1 | [4] 1.01 | locus YGR078C, strain PAC10, hits give low values 1.03 | locus YMR263W, strain SAP30, hits give low values 0.997 | [5] 1 | [6] 1.03 | [7] 1.02 | [8] 1 | [9] 1.02 | [10] 1.07

COc1ccccc1N1CCN(CCCNc2c(C)c(=O)n(C)c(=O)n2C)CC1
inactive: locus YAL013W, strain DEP1, hits give low values 1.02 | [1] 0.984 | [2] 0.998 | locus YDR150W, strain NUM1, hits give low values 1 | [3] 1.01 | [4] 0.999 | locus YGR229C, strain SMI1, hits give low values 1.04 | locus YJR075W, strain HOC1, hits give low values 1.01 | [5] 1.02 | [6] 1 | [7] 0.976 | [8] 0.985 | [9] 0.995 | locus YNL322C, strain KRE1, hits give low values 0.987 | [10] 0.978

COc1ccccc1C(C[N+](=O)[O-])c1c(N)n(C)c(=O)n(C)c1=O (stereo not drawn)
active: [20] 0.583 | [24] 0.555 | [25] 0.374 | [26] 0.602 | [30] 0.263 | [32] 0.643 | [33] 0.512 | [34] 0.443 | [35] 0.302 | [36] 0.401 | [37] 0.559 | [38] 0.21 | [40] 0.33 | [42] 0.593 | [44] 0.133 | [45] 0.369 | [46] 0.654 | [47] 0.612 | [48] 0.621 | [50] 0.61 | [51] 0.382 | [52] 0.616 | [53] 0.49 | [54] 0.527 | [56] 0.679 | [59] 0.688 | [61] 0.381 | [64] 0.151 | [66] 0.485 | [68] 0.641 | [69] 0.468 | [71] 0.467 | [72] 0.546 | [73] 0.603 | [75] 0.348
inactive: [11] 0.942 | [12] 0.955 | [13] 0.954 | [14] 0.945 | [15] 0.953 | [16] 0.958 | [17] 0.948 | locus YDL101C, strain DUN1, hits give low values 0.916 | [18] 0.945 | [19] 0.953 | [21] 0.962 | [22] 0.945 | [23] 0.954 | [27] 0.96 | [28] 0.933 | [29] 0.953 | [31] 0.956 | [39] 0.953 | [41] 0.941 | [43] 0.962 | [49] 0.963 | [55] 0.946 | [57] 0.956 | [58] 0.957 | [60] 0.957 | [62] 0.954 | [63] 0.956 | [65] 0.956 | [67] 0.678 | [70] 0.956 | [74] 0.95 | [76] 0.958 | [77] 0.961 | [78] 0.966 | [79] 0.953 | [80] 0.941

CC1(C)C/C(=N/Nc2ccc(C(F)(F)F)cc2)c2cc(C(C)(C)C)c(O)c(O)c2O1
inactive: [11] 0.989 | [12] 0.978 | [13] 0.977 | [14] 0.978 | [15] 0.976 | [16] 0.976 | [17] 0.96 | [18] 0.976 | [19] 0.977 | [21] 0.975 | [22] 0.968 | [23] 0.988 | [26] 0.896 | [27] 0.979 | [28] 0.978 | [29] 0.981 | [31] 0.98 | [39] 0.975 | [42] 0.896 | [43] 0.991 | [49] 0.973 | [50] 0.731 | [53] 0.865 | [55] 0.98 | [57] 0.977 | [58] 0.975 | [60] 0.976 | [62] 0.976 | [63] 0.995 | [65] 0.975 | [70] 0.983 | [74] 0.983 | [76] 0.981 | [80] 0.986
active: [20] 0.481 | [24] 0.6 | [25] 0.375 | [30] 0.436 | [32] 0.635 | [33] 0.347 | [34] 0.214 | [35] 0.246 | [36] 0.29 | [37] 0.314 | [38] 0.0779 | [40] 0.283 | [41] 0.129 | [44] 0.355 | [45] 0.36 | [46] 0.275 | [47] 0.532 | [48] 0.204 | [51] 0.199 | [52] 0.419 | [54] 0.426 | [56] 0.364 | [59] 0.375 | [61] 0.302 | [64] 0.116 | [66] 0.427 | [67] 0.243 | [68] 0.534 | [69] 0.277 | [71] 0.576 | [72] 0.436 | [73] 0.535 | [75] 0.243 | [77] 0.421 | [78] 0.319 | [79] 0.434
